Screens deposited in PubChem BioAssay by several laboratories.
Calb biofilm kill: kills Candida albicans biofilms; C. albicans biofilm + clotrimazole, Alamar Blue; inhibition, % at 6 µM; actives 0.14% (n = 85,000); AID 834;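 active = inhibition above 20%; inactive = inhibition below 20%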;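 also: preformed 24 hr biofilms exposed to compound for 48 hr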
PostGolgi ctrl: inhibits growth of the yeast control strain. efflux-deficient yeast background strain, growth absorbance A615, 16 h. inhibition, % at 10 µM. actives 5% (n = 98,000)
EphB4 antag: antagonists of human EphB4-ephrin-B2 interaction. EphB4 LBD / TNYL-RAW-Alexa532 peptide, fluorescence polarization. P54760. inhibition, % at 7 µM. actives 0.15% (n = 97,000);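 active = inhibition above the screen-wide mean inhibition plus 3 SD, cut at about 15% in these data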
PostGolgi yeast: growth inhibition of a yeast mutant, post-Golgi transport screen; inhibition, % at 10 µM; actives 0.9% (n = 98,000); AID 739; post-Golgi transport phenotypic cell assay;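 also: yeast cells grown in 1536-well plates; yeast grown about 18 h at 30C before absorbance read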
A number is an active result; i = inactive; nt = no result shown. Only some compounds are listed: those with a hit (about 5.2% of all), similar ones and a draw of the others. Rule as the data show it, unless noted: active = inhibition above about 30%; inactive = the rest.

SMILES | Calb biofilm kill | PostGolgi ctrl | EphB4 antag | PostGolgi yeast
CC(C)Oc1ccc(C2/C(=C(/O)c3ccc(F)cc3)C(=O)C(=O)N2CCCN(C)C)cc1 (stereo not drawn) | i | nt | nt | nt
COc1ccccc1Cn1c(=O)c2ccccc2n2c(Sc3ncnc4sccc34)nnc12 | i | 42 | i | i
CCOC(=O)c1c(C)n(C)c2ccc(OC(C)C(=O)OC)cc12 (stereo not drawn) | i | 32 | i | i
C=CCc1ccc(OCCOCCNCCCC)c(OC)c1 | i | i | i | i
CCOc1ccc(-n2c(C)nc3c(cnn3-c3ccc(Cl)cc3)c2=O)cc1 | nt | i | i | i
CCn1c2ccccc2c2nnc(SCc3ccccc3)nc21 | i | 61 | nt | i
Cc1c(C(=O)N2CCN(c3ccccc3)CC2)sc2ncnc(N3CCN(c4ccccc4)CC3)c12 | i | nt | i | nt
NS(=O)(=O)c1cc2c(cc1Cl)NC(C1C[C@H]3C=C[C@@H]1C3)NS2(=O)=O (stereo partly drawn) | i | nt | nt | nt
Cc1ccc(S(=O)(=O)n2nc(C)c(Br)c2C)c(C)c1C | nt | 48 | i | i
COc1cc(-c2nn3c(-c4ccccc4)nnc3s2)cc(OC)c1OC | i | 33.2 | i | i
Nc1cccnc1Sc1cc(Cl)c(Cl)cc1Cl | nt | i | i | i
Cc1ccc(-c2cc3nc(C)cc(NCc4ccco4)n3n2)cc1 | i | 33 | i | i
Cc1nc2ccc(NC(=O)N3CCCCC3)cc2s1 | nt | i | i | i
CC(C)Sc1nc2c(c(=O)n(C)c(=O)n2C)n1Cc1ccc(Cl)cc1 | nt | 76.6 | i | i
COc1cc(C)nc(NCc2ccccc2)n1 | i | i | i | i
O=C(CCC1N=C2c3ccccc3N=C(SCc3ccccc3Cl)N2C1=O)NCc1ccco1 (stereo not drawn) | i | 37 | i | i
Cn1c(=O)n(CCCOc2ccc(Cl)cc2)c2ccccc21 | i | 49 | i | i
Cc1cccc(N=C2N=C(N)c3ccccc32)c1 | i | 33.1 | i | i
Cc1ccc(S(=O)(=O)N2C(=O)CCC2C(=O)Nn2cnnc2)cc1 (stereo not drawn) | i | i | i | i
Fc1ccc(N2CCN(C(c3cccs3)c3nnnn3CCc3ccccc3)CC2)cc1 (stereo not drawn) | i | 37.1 | i | i
C/C(CC(C)(C)C1CCCCC1)=N\NC(N)=S | i | 100 | i | 107
Cc1ccc(/C=N/n2cnc3sc(-c4ccccc4)cc3c2=O)o1 | i | i | i | 65
CCc1ccc(OCc2nc(-c3ccccn3)no2)c(Br)c1 | i | i | i | i
Cn1cc(S(=O)(=O)N2CCN(C(=O)c3ccco3)CC2)c(=O)n(C)c1=O | 20.1 | i | i | i
CNC(=O)CSc1nc(N)c2c3c(sc2n1)CCC3 | i | i | i | i
SMILES | Calb biofilm kill | PostGolgi ctrl | EphB4 antag | PostGolgi yeast
O=C(O)CNC(=O)c1ccc(S(=O)(=O)N2CCOCC2)cc1 | i | i | i | i
CCOc1ccc(NC(=O)CCN2CCN(c3ccccc3)CC2)cc1 | i | i | i | i
CC1CCCC(NC(=O)CN(C)S(=O)(=O)c2cccc3cccnc23)C1C (stereo not drawn) | i | i | i | i
COc1ccc(/C=C/C(=O)Nc2sc3c(c2C(=O)NCc2cccnc2)CCCC3)cc1 | nt | 52 | i | i
Cn1c(SCc2ccon2)nc2ccccc2c1=O | i | i | i | i
CCOC(=O)Cc1csc(NC(=O)c2cccs2)n1 | i | i | nt | i
C=CCn1c(NCCc2ccccc2)nc2c1c(=O)n(C)c(=O)n2C | i | i | 15.6 | i
CCn1c(N2CCN(C(=S)NCCc3ccccc3)CC2)nc2ccccc21 | nt | 31 | i | i
COC(=O)c1ccc(NC(=O)CN2CCN(c3cccc(Cl)c3)CC2)cc1 | i | i | 17 | i
COC(=O)c1nn(-c2ccc3c(c2)OCO3)cc1O | i | 37.3 | i | i
COCCn1c(=NC(=O)CSC(C)=O)sc2cc(OC)ccc21 | i | i | nt | i
O=C(NC1CCN(C(=O)Nc2cccc(F)c2)CC1)C1CCCCC1 | i | i | i | i
O=C(CCc1ccc(S(=O)(=O)N2CCOCC2)cc1)Nc1nccs1 | i | i | i | i
CC(C)Nc1nc(NC(C)(C)C)nc(Oc2ccc(=O)n(-c3ccccc3)n2)n1 | i | i | i | i
CC(SC1CCCC1)C(=O)NC(C)(C#N)C(C)C (stereo not drawn) | i | 31.5 | i | i
CCc1nc2c(cnn2-c2ccc(Cl)cc2)c(=O)n1-c1ccc(OC)cc1 | i | 49 | i | i
COc1ccc(C)cc1NC(=O)CN1CCN(c2ccc(F)cc2)CC1 | i | i | i | i
O=C(NCc1cccnc1)/C(=C/c1ccc(-c2cccc(Cl)c2)o1)S(=O)(=O)c1ccccc1 | nt | 36.7 | i | i
CCOC(=O)c1ccccc1NC1c2ccccc2C(=O)N1c1ccc(C)cn1 (stereo not drawn) | i | 48 | nt | i
O=S(=O)(Nc1ccc2c3c(cccc13)CC2)c1ccc(F)cc1 | nt | 40 | i | i
O=[N+]([O-])c1cc(C(F)(F)F)ccc1NCCNC(=S)Nc1ccc(Cl)cc1 | nt | 91 | i | 82
CN(CC(=O)N1CCN(c2ccccc2)CC1)S(=O)(=O)c1cnc[nH]1 | i | 36 | i | i
Cc1cc(=O)oc2cc(OCC(=O)NCCCN3CCOCC3)ccc12 | i | i | i | i
N#Cc1c2n(c3c(=O)n(Cc4ccc(Cl)cc4)cnc13)CCCCC2 | i | 58 | i | i
COc1ccc(OC)c(C(=O)CSc2nnc(-c3cccnc3)n2C)c1 | i | i | i | i
SMILES | Calb biofilm kill | PostGolgi ctrl | EphB4 antag | PostGolgi yeast
CC(=O)c1cccc(NC(=O)CCS(=O)(=O)c2cccc3nsnc23)c1 | i | 33 | i | i
COc1cccc(CNC(=O)C2=C(C)C(=O)OC23CCC(C)CC3)c1 (stereo not drawn) | nt | i | i | i
CC1(C)NC(=O)N(CCOCCOc2ccc3ccccc3c2Br)C1=O | i | i | i | i
CCOC(=O)N1CCN(c2nc(C)c3c(n2)CC(C)CC3=O)CC1 (stereo not drawn) | i | i | i | i
O=C(O)c1ccc2c(c1)C(=O)N(CCC1=CCCCC1)C2=O | i | i | nt | i
Clc1ccccc1OCc1nc(-c2ccncc2)no1 | i | i | i | i
CCCCCCC1/C(=N/O)CCC1C(=O)OC (stereo not drawn) | i | i | i | i
O=C(O)c1ccccc1C(=O)Nc1ccccc1 | i | 40.4 | i | i
CC1(C)CC(=O)C2=C(C1)N(c1ccccc1)C(=O)CC2c1ccsc1 (stereo not drawn) | i | i | i | i
COc1ccc2c(c1)S/C(=C\C(=O)c1ccncc1)N2C | i | 86 | i | 51
CC(C)(C)C1CCC2(CC1)SCC(=O)N2c1ccccc1 (stereo not drawn) | i | i | 16 | i
COC(=O)c1nn(-c2ccccc2)nc1-c1nn(-c2ccccc2)nc1C(=O)OC | i | 76.8 | i | 35.7
CN1C(=O)S/C(=C/c2cccnc2)C1=O | nt | i | 19 | i
CCN(CC)C(=O)c1cnn(-c2ccccc2)c1NC(=O)c1cccc(F)c1 | i | i | i | i
C/C(Nc1ccc(Cl)cc1)=C(/C#N)C(N)=O | 49.9 | i | i | i
CCCCN(Cc1ccco1)C(=O)c1cc2c(=O)[nH]c3ccc(C)cc3c2s1 | i | 36 | i | i
CN(C)S(=O)(=O)c1ccc(C(=O)OCn2nnc3ccccc3c2=O)cc1 | i | i | i | 58.0
Cc1ccc(C)n1-c1ccc(C(=O)NCC2CCCO2)cc1 (stereo not drawn) | i | i | i | i
